IMPase inh: IMPase inhibition in cells; 120,000 tested, under 10 active; P97697; CHO-M1 cells, IP1 accumulation, HTRF TR-FRET ratio; inhibition (IP1 accumulation), % at 46.1 µM; active = well fitted curve in the direction sought with a large enough effect in the signal ratio, not every such curve was filed as active; inconclusive = small, poorly fitted or top-dose-only effect, or a change in a side signal; inactive = no such curve, though single readings can be large or run the other way; the % refers to the signal ratio;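 note: cells stimulated with carbachol in lithium chloride buffer; plate controls were DMSO basal wells for no effect and reference inhibitor wells for full effect; higher means more IMPase inhibition seen as more IP1 and lower FRET ratio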
Target sequence (P97697 whole entry, looked up): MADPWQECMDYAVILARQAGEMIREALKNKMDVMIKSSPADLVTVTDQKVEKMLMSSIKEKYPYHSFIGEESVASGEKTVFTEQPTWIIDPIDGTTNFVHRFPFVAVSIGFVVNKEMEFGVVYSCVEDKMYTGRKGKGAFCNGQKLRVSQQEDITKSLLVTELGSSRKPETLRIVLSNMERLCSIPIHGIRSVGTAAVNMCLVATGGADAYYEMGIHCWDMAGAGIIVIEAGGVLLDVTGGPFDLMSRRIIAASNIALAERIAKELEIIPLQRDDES
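Measured: the HTRF emission ratio (665/620 nm) plus the 620 nm donor channel, each fitted to the Hill equation to give AC50. Cells were CHO-M1 given compounds up to 46 uM and a 30 min carbachol stimulation at 37C.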
HPGD block: HPGD (human) dehydrogenase inhibition | purified HPGD, NADH fluorescence kinetic, PGE2 substrate | Potency, µM, for inactives: at the highest dose activity change, negative = inhibition, actives largely listed as inhibitors | 150,000 tested, 4.3% active | P15428; active = well fitted inhibition curve with a large enough effect, not every such curve was filed as active; inconclusive = small, poorly fitted or top-dose-only effect, or another doubt; inactive = no such curve, though single readings can be large or run the other way; note: potency is the fitted concentration of half-maximal effect
Target sequence (P15428 whole entry, looked up): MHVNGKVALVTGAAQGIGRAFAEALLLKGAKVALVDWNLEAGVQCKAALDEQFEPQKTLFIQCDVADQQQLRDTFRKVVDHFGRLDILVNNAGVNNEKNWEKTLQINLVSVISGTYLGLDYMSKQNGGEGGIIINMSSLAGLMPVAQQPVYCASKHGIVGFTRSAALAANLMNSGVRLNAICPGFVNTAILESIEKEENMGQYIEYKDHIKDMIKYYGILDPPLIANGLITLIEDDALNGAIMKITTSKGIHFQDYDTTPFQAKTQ
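NADH formation kinetics: reaction with 30 uM PGE2 and 1 mM NAD+ (final), 20 nM enzyme, Tris-HCl pH 8 with Tween 20, after 15 min compound preincubation at room temperature. Fluorescence change, last versus first of five reads.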
IMPase Li cell: membrane-permeable IMPase blocker, potentiated with lithium; Potency, µM (doses to about 59.4 µM), inactives show at the top dose activity, negative = IMPase inhibition, hits mostly inhibitors; CHO-M1 cells, IP1 TR-FRET (IP-One), carbachol + lithium; 210,000 tested, 0.35% active;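 note: IP1 builds up when IMPase is blocked and the TR-FRET signal falls; potency is the fitted concentration of half-maximal effect; plate controls were basal vehicle for no effect and high inhibitor control for full effect; nearly all actives have a fitted effect of over 50% in size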
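Readout is a homogeneous TR-FRET IP1 immunoassay (Ex 320, Em 665 and 620), where raised cytosolic IP1 lowers signal. Cells were CHO-M1 treated 30 min at 37C with test compounds plus a little lithium; AC50 values came from Hill-equation fitting.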
ALOX15B inhib: inhibitors of human 15-lipoxygenase 2 (ALOX15B); O15296; purified 15hLO-2, xylenol orange hydroperoxide absorbance; Potency, µM (series often up to 57.1 µM), inactives show top-dose activity change, negative = inhibition, actives largely listed as inhibitors; 110,000 tested, 0.56% active; AID 881; note: potency is the fitted concentration of half-maximal effect; nearly all actives have a fitted effect of over 60% in size
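Enzyme 50 nM, AA 45 uM, 25 mM Hepes pH 7.5 + 0.01% Triton X-100; cpd preinc 15 min RT, rxn 90 min RT; stop/detect with 200 uM XO + 300 uM Fe(II) in 50 mM H2SO4, 30 min; A573/A405.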
PNC assembly inh: inhibitors of perinucleolar compartment assembly; 140,000 tested, 3.1% active; PC3M PTB-GFP, PNC prevalence imaging, 16 h; stronger effect = lower value; activity change (PNC), negative = inhibition, % at 10 µM;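 active = readout at or below -70, meaning at least 70% loss of cells showing the perinucleolar compartment, a nuclear body marking cancer cells; inconclusive = readout between -30 and a set limit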;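 note: plate controls were DMSO wells for no effect and camptothecin positive control wells for full effect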
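Compounds are pinned in duplicate onto adhered PC3M cells stably expressing GFP-tagged PTB and incubated 16 h at 37 C. Cells are then fixed, nuclei stained with Hoechst, and PNC-positive cells counted.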
12-hLO inh: blocks human 12-lipoxygenase activity; P18054; purified 12-hLO, xylenol orange hydroperoxide absorbance; Potency, µM (highest dose often 57.1 µM), inactives show at the top dose activity change, negative = inhibition, most hits filed as inhibitors; 150,000 tested, 0.12% active; AID 1452; note: potency is the fitted concentration of half-maximal effect; nearly all actives have a fitted effect of over 55% in size
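Hydroperoxide formation by human 12-lipoxygenase from 40 uM arachidonic acid was followed colorimetrically via ferric-xylenol orange complex, using the 573/405 nm absorbance ratio. Enzyme concentration was 150 nM, with 30 min reaction at room temperature.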
The depositor's hits bear a star; ? = inconclusive; / = no result given; [ ] = dose if it differs, or a comment. An excerpt weighted towards active compounds, which were near 5.3% of everything screened. Unless noted, calls come from the whole dose curve; as a rule, active = well fitted curve in the direction sought with a large enough effect; inconclusive = small, poorly fitted or top-dose-only effect, or another doubt; inactive = no such curve, though single readings can be large; an effect the other way counts as inactive or inconclusive. Unless noted, % is set by controls: 0 for no effect and ±100 for the full control effect.

SMILES | IMPase inh | HPGD block | IMPase Li cell | ALOX15B inhib | PNC assembly inh | 12-hLO inh
Cc1ccc2sc(N(CCCN(C)C)C(=O)CN3C(=O)c4ccccc4C3=O)nc2c1C | / | / | 3% | / | / | /
CC1=C(C(=O)Nc2ccccc2)C(c2ccccc2)n2nc(-c3ccco3)nc2N1 (stereo not drawn) | 0 | / | / | / | / | /
CN(C)/C=N/C1=C(C#N)C(c2cccs2)c2ccc3ccccc3c2O1 (stereo not drawn) | / | / | 6% | / | / | /
CCOCCOC(=O)COc1ccc2c(-c3ccccc3)cc(=O)oc2c1 | / | 25µM* | -7% | / | -17 | 0%
N#Cc1c(-c2ccccc2)nc(SCC(=O)NC2CCCCC2)[nH]c1=O | / | / | 10µM* | / | / | /
Cc1ccc(NC(=O)Cn2c(=O)n(CCCS(=O)(=O)C3CCCCC3)c(=O)c3ccccc32)cc1F | 8 | / | / | / | / | /
CC(C)(C)OC(=O)N1CC=C2C(C#N)=C(N)C(C#N)(C#N)C(c3cccs3)C2C1 (stereo not drawn) | 1 | ? | 33%[38.3 µM] | ? | 3 | -8%
O=C1C=C(NCc2ccc(Cl)cc2)CC(c2ccco2)C1 (stereo not drawn) | 7 | -17% | -10%[38.3 µM] | 3% | 16 | -4%
COC(=O)c1sc(NC(=O)Cc2cccs2)nc1C | -1 | -8% | 21%[38.3 µM] | -8% | ? | 5%
Cc1ccc(-c2n[nH]c(=S)n2/N=C/c2c(C)[nH]n(-c3ccccc3)c2=O)cc1 | / | / | 3% | / | / | /
CC(=O)c1cc(C(=O)Nc2ccc(C(=O)O)cc2)oc1C | -4 | -11% | 13%[38.3 µM] | -4% | ? | 10%
Cn1cccc1/C=N/n1c(-c2ccc(C(C)(C)C)cc2)n[nH]c1=S | 0 | 11µM* | 4%[38.3 µM] | 10µM* | 54 | ?
COc1ccc(C)cc1-n1[nH]nnc1=S | / | / | 1% | / | / | /
Cc1ccccc1C1CC(=O)Oc2cc(C)c(Cl)c(C)c21 (stereo not drawn) | / | -1% | 21% | -3%[0.0915 µM] | / | -2%[0.00818 µM]
Cc1ccc2c(CC(=O)OC(C)C(=O)NCc3ccc4c(c3)OCO4)coc2c1 (stereo not drawn) | 8 | 14µM* | 17%[38.3 µM] | 1% | ? | -21%
CCN(CC)S(=O)(=O)c1cccc(-c2nnc(SCC(=O)NC3CCCCCCC3)n2N)c1 | -2 | 6% | 11%[38.3 µM] | 0% | 3 | 4%
CCN1CCN(c2nc3ccccc3nc2C(C#N)S(=O)(=O)c2ccc(C)cc2)CC1 (stereo not drawn) | -6 | -22% | 19%[38.3 µM] | -10% | 9 | 0%
CCCCn1c(CNC(=O)C23CC4CC(CC(C4)C2)C3)nnc1SC(C)CC (stereo not drawn) | 0 | -5% | 1% | / | ? | -1%
COc1ccc(C2(CNC(=O)c3ccc(OCC(C)C)cc3)CCOCC2)cc1 | -11 | / | / | / | 34 | -2%
O=C(Nc1ccc([N+](=O)[O-])cc1)Nc1ccc(OC(F)F)c(Cl)c1 | / | -4% | 8% | / | -113* | -12%
Cc1oc(-c2ccc3c(c2)OCCO3)cc1C(=O)NCC(=O)O | / | / | 15% | / | / | /
CCOc1ccc(CCNc2ccc3nnc(-c4ccccc4)n3n2)cc1OCC | / | -8% | -2% | / | -119* | 1%
CCN(C(=O)COC(=O)CNC(=O)c1ccc2ccccc2c1)C1CCS(=O)(=O)C1 (stereo not drawn) | / | / | 1% | / | / | /
CC(=O)OCCCNc1cc(Sc2ccc(Cl)cc2)c2nonc2c1[N+](=O)[O-] | 4 | 13µM* | 28% | / | 45 | -2%
COc1ccc(CC(=O)Nc2cccc(C)n2)cc1OC | / | -1% | -1% | / | -81* | -1%
SMILES | IMPase inh | HPGD block | IMPase Li cell | ALOX15B inhib | PNC assembly inh | 12-hLO inh
CCOC(=O)N1CCN(C(=O)CSc2ccccc2)CC1 | 5 | 10µM* | -5%[38.3 µM] | 0% | 4 | 0%
Cc1cccc(N(C)S(=O)(=O)c2ccc3[nH]c(=O)c(=O)[nH]c3c2)c1 | 9 | 14µM* | -17%[38.3 µM] | -1% | 49 | 1%
Cc1ccc(C(=O)n2nc(-n3cccc3)c3c(C)cc(C)nc32)cc1 | / | / | -4% | / | / | /
CCC(OC(=O)c1nsc(Cl)c1Cl)C(=O)NC(C)(C)C (stereo not drawn) | / | / | 1% | / | / | /
O=C(/C=C/c1ccccc1)c1ccc(NC2=NCCCS2)cc1 | / | 14µM* | 7% | / | ? | -2%
Cc1ccc(Oc2ccc(OCC(=O)NC(CC(C)C)C(=O)O)cc2)cc1 (stereo not drawn) | / | / | 7% | / | / | /
C=CCN(CC=C)S(=O)(=O)c1ccc(NC(=O)COc2ccccc2OC)cc1 | 13 | -3% | 7% | / | -88* | -3%

High-throughput results as filed in PubChem BioAssay.
